HSF-1 act = HSF-1 activators, primary screen, NIH3T3-HGL cells, MG132 stress, luminescence, single point. AID 504408, 2011. activation, % at 9 µM. NIH3T3-HGL HSF-1 luciferase reporter, 8 h; 100% = twice DMSO control signal. 300,000 compounds, 1.7% hits;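 active = mean replicate activation of at least 50% with a set share of replicates each reaching 50%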;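 note: 0% = median of the neutral control wells and 100% = twice that signal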
HSF1 inhib = HSF1 inhibitors in luciferase reporter cells, primary screen, cell-based, NIH3T3, luminescence; NIH3T3-HGL HSE-luciferase, MG132-induced, luminescence 8 h; hits give low values; 300,000 compounds, 0.77% hits; activity change, negative = inhibition, % at 7.5 µM (by protocol); AID 2098, 2009;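 active = more than half of replicate wells show activity change below -50%, luminescence cut by over half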;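 note: luciferase reports HSF-1 transcriptional activity via heat shock element; 0% = median of DMSO wells and -100% = zero luminescence signal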
dFosB activator = activators of delta FosB homodimer, primary screen, biochemical, fluorescence polarization, TAMRA-CDK5 oligo, single point; activation, % at 25 µM; purified delta FosB; percent of positive-control signal above neutral wells; 340,000 compounds, 0.99% hits;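 active = mean activation above about 17%, with every replicate also reaching it, limit read from the data, passing the limit was not always enough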
Target sequence (P13346 whole entry, looked up): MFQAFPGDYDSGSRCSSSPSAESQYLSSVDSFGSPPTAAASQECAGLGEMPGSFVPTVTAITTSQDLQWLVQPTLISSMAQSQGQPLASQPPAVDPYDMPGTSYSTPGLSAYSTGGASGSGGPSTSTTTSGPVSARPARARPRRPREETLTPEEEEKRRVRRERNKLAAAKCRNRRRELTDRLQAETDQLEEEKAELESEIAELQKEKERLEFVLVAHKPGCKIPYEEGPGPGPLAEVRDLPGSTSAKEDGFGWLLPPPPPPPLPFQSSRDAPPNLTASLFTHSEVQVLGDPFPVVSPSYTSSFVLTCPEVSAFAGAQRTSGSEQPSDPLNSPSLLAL
Platelet DG rel = inhibitors of platelet dense granule secretion, primary screen, cell-based, MLPCN, human platelets; inhibition, %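 (compounds screened at 7.5 µM in platelet-rich plasma)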; AID 1663, 2009; 300,000 compounds, 0.22% hits; human platelet-rich plasma, SFLLRN dense granule ATP release, luminescence;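 active = mean replicate score, as percent of positive control, at or above 50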
HSP90 inh = HSP90 inhibitors, primary screen, cell lysate, luminescence | 290,000 compounds, 0.91% hits | AID 1789, 2009 | Rabbit reticulocyte lysate, luciferase refolding luminescence, 3 h | inhibition, % at 5.6 µM | Heat shock protein HSP 90 (rabbit reticulocyte lysate; luciferase refolding);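 active = inhibition above the screen-wide mean plus 3 SD, computed separately per campaign, cut at about 16% in these data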;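 note: 0% = DMSO wells and 100% = 60 µM geldanamycin wells; inhibitors lower the luminescence because luciferase stays unfolded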
MPTP block = mitochondrial permeability transition pore inhibitors, primary screen, biochemical, isolated mouse mitochondria, absorbance. Ca2+ swelling absorbance, 30 min. inhibition, % at 10 µM. 360,000 compounds, 1.4% hits. AID 602449, 2012;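 active = inhibition of 50% or more, scaled per plate between neutral and stimulator controls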;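 note: 0% = DMSO wells given calcium and 100% = 1 mM EGTA wells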
Active calls of the source: *. Shown are actives, neighbours in structure and some others; about 4.9% of the full set was active somewhere.

Screening CN[C@H]1C[C@H]2c3cc(-c4ccccc4)ccc3CCN2C(=O)[C@H]1[C@H](C)O returned MPTP block 0.
COc1cc2c(cc1NC(=O)Nc1ccc(C)cc1)oc1ccccc12 was read as HSF-1 act -2, HSF1 inhib 13, dFosB activator 5, Platelet DG rel -7, HSP90 inh -3 and MPTP block 25.
O=C(Cc1cccc(NC(=O)C2CCCN(C(=O)C3CCCCC3)C2)c1)Nc1cccc(C(=O)N2CCCCC2)c1 (stereo not given) was read as dFosB activator -3 and MPTP block 0.
Screening CSc1ccccc1NC(=O)C(=O)c1c[nH]c2ccccc12 returned HSF-1 act 62*, HSF1 inhib 27, dFosB activator -7, Platelet DG rel -4, HSP90 inh -3 and MPTP block 18.
OC(c1ccc(Cl)cc1)c1ncc(-c2ccccc2F)[nH]1 (stereo not given) was read as MPTP block 2.
Screening O=C(NC1CCCCC1)C(C1CC1)n1c(=O)c(-c2cc3ccccc3[nH]2)nc2ccccc21 (stereo not given) returned MPTP block 3.
Screening Cc1noc(C)c1COC(=O)c1csc2c1CCC(C)C2 (stereo not given) returned dFosB activator -10 and MPTP block 0.
Screening COc1cc(C)c(CN2CCN(CC(=O)Nc3ccccc3C(=O)NC3CC3)CC2)cc1OC returned dFosB activator -3 and MPTP block 0.
Cn1cnnc1Sc1ccc(/C=C/C(=O)c2ccc(O)cc2)cc1[N+](=O)[O-] was read as HSF-1 act 58*, HSF1 inhib 30, dFosB activator -7, Platelet DG rel 6, HSP90 inh 1 and MPTP block 0.
`O=C(CCn1c(=S)oc2ccccc21)N1CCN(c2ccc(F)cc2)CC1` gave HSF-1 act 12, HSF1 inhib 6, dFosB activator -6, Platelet DG rel -2, HSP90 inh 0 and MPTP block 1.
Screening Clc1ccc(-c2nnc(SCc3nc4ccccc4[nH]3)o2)c(Cl)c1 returned HSF-1 act 75*, HSF1 inhib 45, dFosB activator -1, Platelet DG rel 1, HSP90 inh 0 and MPTP block 2.
For CCOC(=O)Cc1csc(NC(=O)Nc2cccs2)n1 the results were HSF-1 act -66, HSF1 inhib -57*, dFosB activator -2, Platelet DG rel -2, HSP90 inh -6 and MPTP block 1.
Screening COc1cc(/C=N/NC(=O)c2nonc2C)ccc1O returned HSF-1 act 18, HSF1 inhib 8, dFosB activator 0, Platelet DG rel 53*, HSP90 inh -2 and MPTP block 0.
`CC(OC(=O)/C=C/c1ccc2ccccc2n1)C(=O)NCc1ccccc1` (stereo not given) gave HSF-1 act 122*, HSF1 inhib 80, dFosB activator 4, Platelet DG rel 13 and MPTP block -1.
`C=CCC(c1ccccc1F)N(CCN1CCOCC1)C(=O)Nc1cccc(Cl)c1` (stereo not given) gave HSF-1 act 15, HSF1 inhib 3, dFosB activator -4, Platelet DG rel 9, HSP90 inh 4 and MPTP block 31.
For CCOC(=O)/C(=N/Nc1ccccc1)Sc1nnnn1-c1ccc(C)cc1 the results were HSF-1 act 6, HSF1 inhib 7, dFosB activator -5, Platelet DG rel 0, HSP90 inh 3 and MPTP block 0.
Screening Cc1ccc(N(C(=O)c2csnn2)C(C(=O)NC2CCCC2)c2ccncc2)c(C)c1 (stereo not given) returned HSF-1 act 61*, HSF1 inhib 43, dFosB activator -7, Platelet DG rel -7, HSP90 inh -2 and MPTP block 1.
CC1(C)CC(=O)C2=C(C1)Nc1cc3c(cc1C2c1ccc2c(c1)OCO2)OCO3 (stereo not given) was read as HSF-1 act 62*, HSF1 inhib 29, dFosB activator -3, Platelet DG rel 0, HSP90 inh -3 and MPTP block 0.
For COc1ccc(N=Cc2nc(-c3ccco3)oc2O)cc1 the results were HSF-1 act 38, HSF1 inhib 26, dFosB activator -9, Platelet DG rel -7, HSP90 inh 3 and MPTP block 0.
`CCOc1ccccc1CNCCNC(=O)c1nonc1N` gave HSF-1 act 1, HSF1 inhib 0, dFosB activator 5, Platelet DG rel 6, HSP90 inh 16* and MPTP block 2.
For NC(=O)c1ccccc1NC(=O)/C=C/C(=O)O the results were HSF-1 act inconclusive, HSF1 inhib 25, dFosB activator -3, Platelet DG rel -7, HSP90 inh -4 and MPTP block -1.
`CC(=O)c1ccc(N(C(=O)c2ccco2)C(C(=O)NC2CCCC2)c2ccc(N3CCOCC3)cc2)cc1` (stereo not given) gave HSF-1 act 69*, HSF1 inhib 35, dFosB activator -5, Platelet DG rel 1, HSP90 inh 2 and MPTP block 4.
For COC(=O)c1ccsc1NC(=O)CCc1ccccc1 the results were HSF-1 act 67*, HSF1 inhib 32, dFosB activator -3, Platelet DG rel 8, HSP90 inh -1 and MPTP block 5.
Screening Cc1cccc(N=Nc2c(C)c(C#N)c(O)[nH]c2=O)c1 returned HSF-1 act 54*, HSF1 inhib 21, dFosB activator 0, Platelet DG rel -3, HSP90 inh 2 and MPTP block 0.
CCO[C@@H]1OC(C(=O)NCc2ccccc2)=C[C@H](c2ccc(C(F)(F)F)cc2)[C@H]1CCCO was read as HSF-1 act -5, HSF1 inhib -11, dFosB activator 4, Platelet DG rel -2, HSP90 inh 6 and MPTP block 0.
Screening COc1ccc(Cl)cc1C(=O)O/N=C(\N)c1ccccn1 returned HSF-1 act 42, HSF1 inhib 15, dFosB activator -14, Platelet DG rel 4, HSP90 inh 1 and MPTP block 0.
`COc1ccc(NCc2nc3ccccc3n2CCOc2ccccc2)cc1` gave HSF-1 act -43, HSF1 inhib -23, dFosB activator -20, Platelet DG rel 0, HSP90 inh -3 and MPTP block 1.
